Reference: PubChem BioAssay
Records with an inconclusive call do not appear. The source made the active and inactive calls.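 How the source made its calls, unless noted: active means GFP response, as percent of the DMSO control, above the screen-wide mean plus 3 SD, about 139; inconclusive means no response measured because the compound's own fluorescence interfered; inactive means the rest.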 Peptide text beside a SMILES is read from it. * marks the point of attachment. Boc = CC(C)(C)OC(=O)*

Columns and labels:
[1] = yeast TOR pathway RPL19A-GFP modulators, primary screen, cell-based, S. cerevisiae, multiplex flow cytometry (AID 1862; in the data active means percent of DMSO control GFP below about 86%;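 further: lower values mimic rapamycin by blocking the RPL19A rise seen in DMSO cells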); conditions: S. cerevisiae RPL19A-GFP strain, flow cytometry fluorescence, 3 h; at 10 µM; stronger effect = lower value
[2] = modulators of MEP2-GFP levels in yeast, primary screen, S. cerevisiae, multiplex flow cytometry (AID 1867);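 further: median GFP channel fluorescence of barcode-gated MEP2-GFP cells measured by flow cytometry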; conditions: S. cerevisiae MEP2-GFP strain, 3 h, at 10 µM, stronger effect = higher value, 100% means same as DMSO wells
[3] = modulators of CIT2-GFP expression in yeast, primary screen, S. cerevisiae, GFP fusion, multiplex flow cytometry (AID 1870;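 active means percent response above a set limit, the screen-wide mean plus 3 SD, cut at about 130% in these data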;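 further: barcoded CIT2-GFP strain pooled with four other GFP strains with rapamycin as positive control; median GFP fluorescence per well over plate mean of DMSO wells so 100% = DMSO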); conditions: 3 h, at 10 µM, stronger effect = higher value
[4] = modulators of LAP4-GFP expression in yeast, primary screen, S. cerevisiae, multiplex flow cytometry (AID 1873;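 active means GFP signal, as percent of the solvent control, above the screen mean plus 3 SD, about 149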); conditions: 3 h, at 10 µM, stronger effect = higher value
[5] = modulators of AGP1-GFP expression in yeast TOR pathway, primary screen, cell-based, multiplex flow cytometry, S. cerevisiae (AID 1887;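 active means GFP signal above the screen-wide mean plus 3 SD, that is over about 124.5% of the solvent control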;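 further: AGP1-GFP fusion strain of S. cerevisiae within a five-strain barcoded multiplex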); conditions: 3 h, at 10 µM, stronger effect = higher value
[6] = inhibitors of CD8+ T cell-vesicle binding, pilot screen, LFA-1/ICAM-1 modulator project, MLPCN validation set, flow cytometry (AID 2523;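 active means response below a set limit, under 55% cells CD8-positive and vesicle-bound, and CD8 cells' 90th-percentile brightness under 279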;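 on vesicle binding response: mean PE anti-B7-1 fluorescence of CD8+ cells relative to row control; 100% = QL9-loaded vesicles with DMSO vehicle in the same plate row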); conditions: 2C mouse CD8+ T cells, at 7 µM, stronger effect = lower value; double positive events: measured here: CD8+/vesicle+ event percentage
[7] = target: Integrin beta-1 (Homo sapiens) + Integrin alpha-4 (Homo sapiens) (UniProt P13612+P05556); assay: inhibition of HUTS-21 binding to VLA-4, pilot screen, VLA-4 allosteric modulator project, U937 cells, HUTS-21 mAb, flow cytometry, validation set (AID 2674;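 active means inhibition above 50%, about 3 SD of the validation set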;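 further: antibody binding induced by the VLA-4 ligand LDV present at three times its Kd; 0% = LDV ligand with antibody and no compound and 100% = antibody without LDV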); conditions: HUTS-21 LIBS mAb binding, at 6.7 µM, stronger effect = higher value, binding induced by LDV ligand
Sequence of Integrin beta-1 (Homo sapiens) + Integrin alpha-4 (Homo sapiens) (P05556 whole entry, looked up): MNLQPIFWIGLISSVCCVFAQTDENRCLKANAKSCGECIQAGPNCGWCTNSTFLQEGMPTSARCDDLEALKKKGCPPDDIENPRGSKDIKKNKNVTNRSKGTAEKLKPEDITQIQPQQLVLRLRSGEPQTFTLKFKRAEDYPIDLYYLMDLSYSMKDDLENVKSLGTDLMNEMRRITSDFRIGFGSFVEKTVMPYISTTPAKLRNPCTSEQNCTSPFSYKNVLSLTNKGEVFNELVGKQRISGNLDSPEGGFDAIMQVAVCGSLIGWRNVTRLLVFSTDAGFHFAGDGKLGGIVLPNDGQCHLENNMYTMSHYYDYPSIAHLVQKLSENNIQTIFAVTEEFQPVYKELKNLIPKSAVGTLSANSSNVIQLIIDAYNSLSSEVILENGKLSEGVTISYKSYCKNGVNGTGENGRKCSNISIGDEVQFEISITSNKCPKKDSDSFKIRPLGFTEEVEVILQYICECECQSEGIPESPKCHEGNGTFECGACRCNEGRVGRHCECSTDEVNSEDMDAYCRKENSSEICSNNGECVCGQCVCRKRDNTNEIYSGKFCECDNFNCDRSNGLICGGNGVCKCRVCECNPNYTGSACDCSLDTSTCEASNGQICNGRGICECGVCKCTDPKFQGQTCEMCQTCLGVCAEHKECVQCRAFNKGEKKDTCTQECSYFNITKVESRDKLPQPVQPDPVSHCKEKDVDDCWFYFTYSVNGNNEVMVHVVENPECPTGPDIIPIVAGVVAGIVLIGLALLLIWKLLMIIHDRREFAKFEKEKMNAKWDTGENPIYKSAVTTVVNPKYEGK
Sequence of Integrin beta-1 (Homo sapiens) + Integrin alpha-4 (Homo sapiens) (P13612 whole entry, looked up): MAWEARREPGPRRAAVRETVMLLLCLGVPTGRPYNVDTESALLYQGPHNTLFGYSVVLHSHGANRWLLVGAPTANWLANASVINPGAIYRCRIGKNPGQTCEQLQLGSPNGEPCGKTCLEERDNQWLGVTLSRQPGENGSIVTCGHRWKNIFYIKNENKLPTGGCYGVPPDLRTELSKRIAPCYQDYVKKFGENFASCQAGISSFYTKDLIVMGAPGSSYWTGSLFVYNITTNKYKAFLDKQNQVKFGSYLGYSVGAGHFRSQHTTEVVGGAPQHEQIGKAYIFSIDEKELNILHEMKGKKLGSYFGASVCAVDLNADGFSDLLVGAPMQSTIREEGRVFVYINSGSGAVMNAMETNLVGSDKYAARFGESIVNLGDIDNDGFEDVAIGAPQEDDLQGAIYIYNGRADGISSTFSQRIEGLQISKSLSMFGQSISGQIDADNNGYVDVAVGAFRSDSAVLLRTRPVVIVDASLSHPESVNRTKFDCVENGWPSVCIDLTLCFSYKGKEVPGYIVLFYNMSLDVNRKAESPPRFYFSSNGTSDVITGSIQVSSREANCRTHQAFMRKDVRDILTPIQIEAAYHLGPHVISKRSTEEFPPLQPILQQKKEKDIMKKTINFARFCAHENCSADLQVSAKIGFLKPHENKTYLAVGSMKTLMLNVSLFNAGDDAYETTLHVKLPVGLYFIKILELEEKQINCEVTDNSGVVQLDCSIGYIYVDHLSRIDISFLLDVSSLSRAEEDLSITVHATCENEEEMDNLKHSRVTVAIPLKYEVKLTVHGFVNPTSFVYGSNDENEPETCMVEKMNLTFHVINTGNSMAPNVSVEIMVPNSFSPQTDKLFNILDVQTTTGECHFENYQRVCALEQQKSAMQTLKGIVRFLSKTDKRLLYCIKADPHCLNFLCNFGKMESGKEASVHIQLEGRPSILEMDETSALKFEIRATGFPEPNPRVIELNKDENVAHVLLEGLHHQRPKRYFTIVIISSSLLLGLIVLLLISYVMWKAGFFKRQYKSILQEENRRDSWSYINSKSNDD

[8] = superoxide lowering in aged yeast cells, pilot screen, validation compound set (AID 2706;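 active means superoxide response below 65% of plate, a cut near 3 SD across the whole screen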;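 further: yeast exposed to compound for one week at 30 degrees C before staining; 100% = mean of all compound wells on the same plate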); conditions: S. cerevisiae aging, superoxide DHE fluorescence; at 10 µM, stronger effect = lower value
[9] = target: Beta-adrenergic receptor kinase 1 (Homo sapiens) (UniProt P25098); assay: GRK2 binders displacing RNA aptamer, biochemical, validation, human GRK2, bead flow cytometry (AID 488806;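 active means aptamer binding inhibition above 30%, about 3 SD of noise from non-fluorescent compounds; inactive means inhibition at or below 30%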); conditions: bead-bound GRK2, FAM-aptamer displacement, at 10 µM, stronger effect = higher value
Sequence of Beta-adrenergic receptor kinase 1 (Homo sapiens) (P25098 whole entry, looked up): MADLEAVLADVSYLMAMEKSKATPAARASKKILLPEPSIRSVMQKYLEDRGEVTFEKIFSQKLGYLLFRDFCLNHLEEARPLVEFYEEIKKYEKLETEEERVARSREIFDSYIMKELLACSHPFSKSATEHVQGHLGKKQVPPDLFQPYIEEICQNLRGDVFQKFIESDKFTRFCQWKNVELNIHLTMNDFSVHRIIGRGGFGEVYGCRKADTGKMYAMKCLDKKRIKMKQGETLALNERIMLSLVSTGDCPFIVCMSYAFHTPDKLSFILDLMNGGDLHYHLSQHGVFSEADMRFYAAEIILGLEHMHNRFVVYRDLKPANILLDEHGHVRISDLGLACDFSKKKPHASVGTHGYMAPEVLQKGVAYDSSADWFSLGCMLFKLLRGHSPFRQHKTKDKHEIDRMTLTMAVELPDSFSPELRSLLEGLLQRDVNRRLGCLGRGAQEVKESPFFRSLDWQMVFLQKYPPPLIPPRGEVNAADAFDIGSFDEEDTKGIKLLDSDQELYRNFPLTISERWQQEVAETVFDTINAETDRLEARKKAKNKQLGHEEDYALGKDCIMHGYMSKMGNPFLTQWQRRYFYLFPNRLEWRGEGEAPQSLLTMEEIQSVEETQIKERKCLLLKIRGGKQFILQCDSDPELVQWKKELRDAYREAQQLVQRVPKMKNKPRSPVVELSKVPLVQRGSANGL

[10] = target: AP-2 complex subunit beta (Homo sapiens) (UniProt P63010); assay: inhibitors of arrestin peptide binding to AP2, pilot screen, biochemical, validation set, GST-AP2 beads, flow cytometry (AID 504541;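 active means inhibition above 54%, about 3 SD of non-fluorescent compounds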;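 further: AP2 carries R879A mutation and is captured from E. coli lysate; bead-bound FITC arrestin peptide fluorescence measuring arrestin peptide binding to AP2; 0% = DMSO wells and 100% = excess unlabeled arrestin peptide control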); conditions: FITC arrestin peptide, at 10 µM, stronger effect = higher value, AP2 beta2 appendage fragment, R879A mutant
Sequence of AP-2 complex subunit beta (Homo sapiens) (P63010 whole entry, looked up, the tested form may be a part, one chain of several): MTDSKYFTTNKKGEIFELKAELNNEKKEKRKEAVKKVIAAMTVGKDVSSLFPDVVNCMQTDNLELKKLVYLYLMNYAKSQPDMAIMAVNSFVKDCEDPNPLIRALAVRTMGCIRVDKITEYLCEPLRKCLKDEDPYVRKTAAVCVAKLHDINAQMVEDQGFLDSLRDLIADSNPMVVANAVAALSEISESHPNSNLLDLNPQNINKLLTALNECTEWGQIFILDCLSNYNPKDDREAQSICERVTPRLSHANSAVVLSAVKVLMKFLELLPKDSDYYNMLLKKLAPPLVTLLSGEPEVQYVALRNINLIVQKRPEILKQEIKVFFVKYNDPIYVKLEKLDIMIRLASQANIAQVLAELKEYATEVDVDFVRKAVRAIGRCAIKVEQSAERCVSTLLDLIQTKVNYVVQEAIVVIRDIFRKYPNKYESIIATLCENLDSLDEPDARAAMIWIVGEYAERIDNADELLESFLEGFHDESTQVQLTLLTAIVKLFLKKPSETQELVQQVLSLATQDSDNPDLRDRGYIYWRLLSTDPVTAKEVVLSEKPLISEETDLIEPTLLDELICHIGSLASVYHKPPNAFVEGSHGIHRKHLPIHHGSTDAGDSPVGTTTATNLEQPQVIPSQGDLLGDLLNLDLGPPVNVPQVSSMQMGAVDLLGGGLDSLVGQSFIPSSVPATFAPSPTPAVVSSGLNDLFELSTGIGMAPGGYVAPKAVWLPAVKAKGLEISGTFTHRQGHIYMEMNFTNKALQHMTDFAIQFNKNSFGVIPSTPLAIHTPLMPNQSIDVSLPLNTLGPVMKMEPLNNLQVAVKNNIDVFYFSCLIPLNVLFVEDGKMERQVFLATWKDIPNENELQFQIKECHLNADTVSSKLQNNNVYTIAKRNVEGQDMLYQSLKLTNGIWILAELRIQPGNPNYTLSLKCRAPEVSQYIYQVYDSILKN

[11] = yeast V-ATPase proton transport modulators, S. cerevisiae, pHLuorin, HTS validation (AID 504600; in the data active means response above about 15%;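 further: plate controls were DMSO for no effect and reference compound for full effect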); conditions: S. cerevisiae pHLuorin cytosolic pH, at 10 µM, stronger effect = higher value
[12] = tested on: anti-desmoglein-3 scFv antibody binding to human DSG3; assay: inhibitors of anti-DSG3 scFv binding to DSG3, pilot screen, biochemical, validation compound set, bead-based, flow cytometry (AID 588368;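 active means binding below the plate cutoff, the plate median minus 3 SD, with a reading above zero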;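 further: signal is the median channel fluorescence of bead-bound GFP antibody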); conditions: Protein G beads, DSG3-Fc, scFv-GFP binding, at 10 µM, stronger effect = lower value
[13] = inhibitors of fungal efflux pumps CDR1, CDR2, MDR1, pilot screen, validation compound set, multiplex, phenotypic (AID 588506;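 active means efflux inhibition above 0.42, the validation set average plus 4 SD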;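 further: Nile Red retained in cells so higher fluorescence means more efflux inhibition; 0 = negative control wells and 1 = enniatin B 25 µM full block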); conditions: S. cerevisiae pump-expressing triplex, Nile Red efflux flow cytometry; at 10 µM; stronger effect = higher value; the pumps come from Candida albicans
[14] = target: ATP-binding cassette sub-family B member 6 (Homo sapiens) (UniProt Q9NP58); assay: ABCB6 transporter inhibitors, pilot screen, K562-ABCB6 cells, flow cytometry, validation set (AID 588550;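 active means inhibition above the screen-wide mean plus 3 SD, about 51%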;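 further: 0% = DMSO wells and 100% = benzethonium chloride 70 µM positive control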); conditions: K562-ABCB6 porphyrin accumulation, 1 h, at 10 µM, stronger effect = higher value
Sequence of ATP-binding cassette sub-family B member 6 (Homo sapiens) (Q9NP58 whole entry, looked up): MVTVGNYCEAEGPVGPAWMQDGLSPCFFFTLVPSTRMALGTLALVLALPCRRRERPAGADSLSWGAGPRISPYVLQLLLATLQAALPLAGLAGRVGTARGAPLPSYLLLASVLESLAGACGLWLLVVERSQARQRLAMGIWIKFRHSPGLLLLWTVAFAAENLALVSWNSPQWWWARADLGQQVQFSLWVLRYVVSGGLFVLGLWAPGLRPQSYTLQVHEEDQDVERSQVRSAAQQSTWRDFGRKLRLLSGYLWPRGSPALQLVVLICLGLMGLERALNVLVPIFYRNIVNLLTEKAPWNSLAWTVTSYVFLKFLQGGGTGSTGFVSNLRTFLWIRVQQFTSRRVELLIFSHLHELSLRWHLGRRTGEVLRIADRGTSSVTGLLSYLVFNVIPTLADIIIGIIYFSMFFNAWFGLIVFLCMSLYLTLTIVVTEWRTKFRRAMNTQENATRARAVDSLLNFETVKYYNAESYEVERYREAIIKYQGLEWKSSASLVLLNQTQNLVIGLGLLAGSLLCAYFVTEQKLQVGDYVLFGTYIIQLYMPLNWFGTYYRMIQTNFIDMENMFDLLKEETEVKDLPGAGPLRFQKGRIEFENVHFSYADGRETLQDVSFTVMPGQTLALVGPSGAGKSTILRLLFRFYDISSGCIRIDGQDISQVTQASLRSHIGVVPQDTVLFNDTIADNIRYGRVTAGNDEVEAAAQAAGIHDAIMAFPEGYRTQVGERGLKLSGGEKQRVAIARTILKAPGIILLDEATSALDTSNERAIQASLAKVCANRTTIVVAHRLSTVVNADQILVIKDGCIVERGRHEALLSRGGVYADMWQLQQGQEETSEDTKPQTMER

[15] = promoters of myeloid differentiation in arrested cells, primary screen, cell-based, GFP/MAC1 double positive, flow cytometry, validation set (AID 588685;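 active means differentiation response of at least 50%, scaled between solvent and reference control, from cells with both markers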;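 further: compound exposure lasts four days before antibody staining and flow analysis; 0% = DMSO wells and 100% = 5 µM fulvestrant positive control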); conditions: ER-HoxA9 marrow cells, stronger effect = higher value, normalized: vehicle 0, fulvestrant 100

Row | Structure (SMILES) | percent of DMSO control GFP [1] | GFP response vs DMSO [2] | percent response of DMSO control [3] | GFP response vs DMSO [4] | GFP response, % of DMSO [5] | double positive events [6] [%] | vesicle binding response [6] | inhibition [7] | superoxide response (% of plate) [8] | aptamer binding inhibition [9] | inhibition [10] | response [11] | binding (% of control) [12] | efflux inhibition (fraction of control) [13] | inhibition [14] | differentiation response [15]
1 | NC(=O)c1c(-c2ccccc2)oc2ccc(O)cc12 | 100% (inactive) | 97.9% (inactive) | 90% (inactive) | 100% (inactive) | 98.5% (inactive) | 66.7 | 260% (inactive) | 14.7% (inactive) | 90.9% (inactive) | 0% (inactive) | -7.96% (inactive) | -1.1% (inactive) | 102% (inactive) | -0.09 (inactive) | 10% (inactive) | -13.1% (inactive)
2 | O=C(Nc1cccc(Cl)c1)N1CCN2C(=O)c3ccccc3C12c1ccccc1 (stereo not drawn) | 100% (inactive) | 98.9% (inactive) | 96.9% (inactive) | 92.3% (inactive) | 96.3% (inactive) | 58.4 | 153% (inactive) | 0.69% (inactive) | 92.6% (inactive) | 3% (inactive) | 0.48% (inactive) | 2.99% (inactive) | 102% (inactive) | 0.29 (inactive) | 7% (inactive) | -13.1% (inactive)
3 | O=C(COc1ccccc1)N1CCN(c2ccccc2)CC1 | 102% (inactive) | 104% (inactive) | 103% (inactive) | 100% (inactive) | 97.8% (inactive) | 53.2 | 176% (inactive) | -3.97% (inactive) | 94% (inactive) | 2% (inactive) | 5.07% (inactive) | -1.27% (inactive) | 97.8% (inactive) | 0.25 (inactive) | 6% (inactive) | 9.49% (inactive)
4 | COc1ccc(C=NCC2COc3ccccc3O2)cc1OC (stereo not drawn) | 103% (inactive) | 101% (inactive) | 98.8% (inactive) | 90.3% (inactive) | 95.5% (inactive) | 62.8 | 187% (inactive) | 0.69% (inactive) | 104% (inactive) | -1% (inactive) | 17.1% (inactive) | -2.12% (inactive) | 107% (inactive) | 0.63 (active) | 10% (inactive) | -5.05% (inactive)
5 | CC(C)(C)OC(=O)N1CCCC1C(=O)NC(Cc1ccccc1)C(=O)O (stereo not drawn) (Boc-Pro-Phe-OH; configuration not given here) | 101% (inactive) | 98.9% (inactive) | 104% (inactive) | 104% (inactive) | 102% (inactive) | 61.4 | 186% (inactive) | 13.8% (inactive) | 92.5% (inactive) | -1% (inactive) | 9.73% (inactive) | 4.48% (inactive) | 101% (inactive) | 0.22 (inactive) | 10% (inactive) | 7.87% (inactive)
6 | C[C@@H]1C[C@H]2[C@@H]3CCC4=CC(=O)C=C[C@]4(C)[C@@]3(F)[C@@H](O)C[C@]2(C)[C@@]1(O)C(=O)COP(=O)(O)O | 104% (inactive) | 98.9% (inactive) | 101% (inactive) | 83.3% (inactive) | 93% (inactive) | 53.3 | 126% (inactive) | 20.3% (inactive) | 106% (inactive) | 2% (inactive) | -3.37% (inactive) | 4.69% (inactive) | 96.9% (inactive) | -0.09 (inactive) | 10% (inactive) | -13.1% (inactive)
7 | CN(Cc1ccccc1)CC(O)COc1ccc(CNCc2cccnc2)cc1 (stereo not drawn) | 101% (inactive) | 102% (inactive) | 103% (inactive) | 91.3% (inactive) | 100% (inactive) | 56.7 | 211% (inactive) | -1.17% (inactive) | 93.8% (inactive) | -6% (inactive) | -7.34% (inactive) | 2.19% (inactive) | 105% (inactive) | -0.16 (inactive) | 9% (inactive) | 24% (inactive)
8 | COC(=O)c1ccc(=O)n(Cc2ccco2)c1 | 94.7% (inactive) | 92.8% (inactive) | 97.9% (inactive) | 92.3% (inactive) | 96.9% (inactive) | 58.2 | 166% (inactive) | -6.77% (inactive) | 86.5% (inactive) | -2% (inactive) | -1.44% (inactive) | -0.2% (inactive) | 94.6% (inactive) | -0.16 (inactive) | 12% (inactive) | -8.27% (inactive)
9 | CCN(CC)CCNc1ccc(CO)c2sc3ccccc3c(=O)c12 | 104% (inactive) | 109% (inactive) | 112% (inactive) | 112% (inactive) | 103% (inactive) | 47.8 | 231% (inactive) | 21.2% (inactive) | 109% (inactive) | -5% (inactive) | -0.76% (inactive) | 2.76% (inactive) | 120% (inactive) | -0.39 (inactive) | 8% (inactive) | -8.27% (inactive)
10 | Cc1nc(C)c(C)nc1C | 101% (inactive) | 101% (inactive) | 102% (inactive) | 100% (inactive) | 103% (inactive) | 64.7 | 132% (inactive) | 12.8% (inactive) | 104% (inactive) | -3% (inactive) | 31.6% (inactive) | -7.78% (inactive) | 103% (inactive) | 0.25 (inactive) | 8% (inactive) | 3.03% (inactive)
11 | CCOC(=O)c1ccc(N2C(=O)C(CC(N)=O)N(CCc3ccc(OC)c(OC)c3)C2=S)cc1 (stereo not drawn) | 96.9% (inactive) | 105% (inactive) | 94.9% (inactive) | 96.4% (inactive) | 88.8% (inactive) | 46.3 | 153% (inactive) | -10.5% (inactive) | 107% (inactive) | 2% (inactive) | 18.9% (inactive) | 1.03% (inactive) | 97.2% (inactive) | 0.75 (active) | 21% (inactive) | -21.2% (inactive)
12 | CC[C@]1(O)C[C@@H]2CN(CCc3c([nH]c4ccccc34)[C@@](C(=O)OC)(c3cc4c(cc3OC)N(C)[C@H]3[C@@](O)(C(=O)OC)[C@H](OC(C)=O)[C@]5(CC)C=CCN6CC[C@]43[C@@H]65)C2)C1 | 102% (inactive) | 101% (inactive) | 101% (inactive) | 92.3% (inactive) | 99% (inactive) | 55.4 | 153% (inactive) | 23.1% (inactive) | 86.7% (inactive) | -13% (inactive) | -7.9% (inactive) | 1.26% (inactive) | 111% (inactive) | 0.59 (active) | 8% (inactive) | 3.03% (inactive)
13 | NCCOc1ccccc1OCCN | 102% (inactive) | 93.8% (inactive) | 102% (inactive) | 90.3% (inactive) | 99.9% (inactive) | 59.5 | 208% (inactive) | -6.77% (inactive) | 91.8% (inactive) | -6% (inactive) | -11.9% (inactive) | -1.26% (inactive) | 109% (inactive) | -0.2 (inactive) | 11% (inactive) | -26% (inactive)
14 | Cc1nc(C(=O)Nc2ccccc2Cl)cc2c1[nH]c1ccccc12 | 99.6% (inactive) | 108% (inactive) | 106% (inactive) | 100% (inactive) | 98.2% (inactive) | 53.9 | 172% (inactive) | -1.17% (inactive) | 111% (inactive) | 1% (inactive) | -0.33% (inactive) | 2.14% (inactive) | 95.4% (inactive) | 0.14 (inactive) | 11% (inactive) | -9.89% (inactive)
15 | COc1ccc(CNC(=O)C2CCN(C(=O)[C@@H](CC(C)C)NC(=O)OC(C)(C)C)CC2)cc1 | 98.3% (inactive) | 90.8% (inactive) | 98.8% (inactive) | 92.3% (inactive) | 92.7% (inactive) | 63.6 | 326% (inactive) | 14.7% (inactive) | 98.6% (inactive) | 1% (inactive) | -7.96% (inactive) | -2.19% (inactive) | 98.7% (inactive) | -0.09 (inactive) | 8% (inactive) | 3.03% (inactive)
16 | COC(=O)c1cc(-c2ccc(C)o2)nc2ccccc12 | 101% (inactive) | 95.9% (inactive) | 93.9% (inactive) | 109% (inactive) | 78.2% (inactive) | 45.1 | 76.1% (inactive) | -21.7% (inactive) | 109% (inactive) | 5% (inactive) | 3.96% (inactive) | 2% (inactive) | 108% (inactive) | 0.94 (active) | 10% (inactive) | -8.27% (inactive)
17 | Cn1nc(-c2ccccn2)nc2c(=O)n(C)c(=O)nc1-2 | 103% (inactive) | 98.9% (inactive) | 110% (inactive) | 105% (inactive) | 105% (inactive) | 59.4 | 165% (inactive) | -40.4% (inactive) | 107% (inactive) | 61% (active) | 17.4% (inactive) | -11.7% (inactive) | 94.9% (inactive) | -0.12 (inactive) | -1% (inactive) | -22.8% (inactive)
18 | Cc1ccc(C(CC(=O)NCc2ccco2)c2ccc(OC(C)C)cc2)cc1 (stereo not drawn) | 99.8% (inactive) | 106% (inactive) | 96.9% (inactive) | 103% (inactive) | 96.9% (inactive) | 60.4 | 165% (inactive) | -138% (inactive) | 103% (inactive) | 2% (inactive) | 37.9% (inactive) | -2.51% (inactive) | 97.7% (inactive) | 0.67 (active) | 12% (inactive) | -6.66% (inactive)
